Data on 40 molecules can be found in PubChem BioAssay (NCI).

This is part of a sample that, as a whole, favours compounds with a hit. Of some 83,000 tested, about 20% had one in any assay.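 The endpoint reported here, percent growth, reads 100 for growth as untreated, 0 for no net growth and -100 for all cells dead.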 The source made the active and inactive calls.

This assay deals with ACHN renal. In words: NCI-60 one-dose screen, 48 h (100 = growth as untreated, 0 = no growth, -100 = all killed). Particulars: 10 µM unless noted. As for the experimental part: Growth inhibition of the ACHN human tumor cell line is measured as a screen for anti-cancer activity. Cells are grown in 96 well plates and exposed to the test compound for 48 hours. Compounds are tested at a single concentration, which is 10^-5 M for most compounds. The reported endpoint is percent growth (GI% or GIPRCNT), where numbers from 0 - 100% represent growth inhibition, and numbers from -100% - 0 represent cell death. For example, a value of 40 represents 60% growth inhibition. A value of 0 means no net growth occurred over the course of the experiment. A value of -40 indicates 40% of cells at the beginning of the experiment died by the end of the experiment. A value of -100 means all cells are dead at the end of the experiment.
NCI-60 Human Tumor Cell Lines Screen was performed using the standard one-dose NCI protocol, which is described in more detail at https://dtp.cancer.gov/discovery_development/nci-60/default.htm.
Compounds with GIPRCNT values below 10 were considered active. Activity score was based on GIPRCNT using the following formula: […]
Score is 0 for GIPRCNT values of 100 or above, 50 for GIPRCNT values of 0, and 100 for GIPRCNT values of -100.
Regarding `Cc1cc(=O)oc2cc(Oc3nc(-c4ccc(Cl)cc4)cn4c(-c5ccc(Cl)cc5)cnc34)ccc12`, the growth was 97.7% (inactive).
As to `COc1cc2nc3cc([N+](=O)[O-])ccc3c(NCCCNCC(C)(C)O)c2cc1OC`, the growth was 1.58% (active).
The same measure for `COc1cc(/C=N\NC(=O)CN2CCN(c3cc4c(cc3F)c(=O)c(C(=O)N/N=C/c3ccc(O)c(OC)c3)cn4C3CC3)CC2)ccc1O`: 99.2% (inactive).
As to `Cc1ccc(-c2nc(/C=N/Nc3cc(C)nc4ccc(Cl)cc34)c(C)o2)cc1`, the growth is -100% (active).
Regarding `O=C([C@@H](COCc1ccccc1)N1C(=O)[C@@H](N2C(=O)OC[C@@H]2c2ccccc2)[C@H]1/C=C/c1ccccc1)N1CCC(CCN2CCCCC2)CC1`, the growth is 99% (inactive).
To `CN1CCCCC1CCN1c2ccccc2Sc2ccc(Br)cc21` (stereo not given) belongs 58.7% (inactive); to `O=c1ccc2cc3ccccc3cc2[nH]1`, 108% (inactive).
For `COc1ccc(-c2nc(Nc3cc(C)[nH]n3)c3ccccc3n2)cc1`, the growth was 42.8% (inactive).
`COc1cc(-c2cc(-c3nc4ccc(Cl)cc4[nH]3)[nH]n2)cc(OC)c1OC`: the growth is 51.9% (inactive).
Consider `O=C(O)c1cccnc1Br`, for which the growth is 99.6% (inactive).
As to `OCCNCCNc1c2ccccc2nc2ccccc12`, the growth is 65.3% (inactive).
To `C/C(=C(/c1ccc(O)cc1)c1ccc(Cl)cc1)c1ccccc1` belongs -92.3% (active); to `COc1cc(-c2cnc3nonc3n2)c(OC)c2c1OCO2`, 91.6% (inactive).
For `Nc1cccc(-c2nc3sccn3c2-c2ccnc(NCCCNS(=O)(=O)c3ccc(C(F)(F)F)cc3)n2)c1`, the growth is 6.33% (active).
On to `C/C(=C(/c1ccc(O)cc1)c1ccc(OCCN(C)C)cc1)c1ccccc1`, for which the growth is 89.2% (inactive).
For the molecule `CCCCN(CC)CCCCCCCCCCN1CCCc2cc(OC)ccc21`, the growth is 76.7% (inactive).
With `O=c1c2cccc3c(Nc4ccccn4)ccc(c32)c2nc3ccccc3n12`, the growth is 76.1% (inactive).
For `Cc1cc(OCc2ccc(C(F)(F)F)cc2)c2c(c1)C(=O)C=C(NCCN1CCCC1)C2=O`, the growth was 72.5% (inactive).
Regarding `COc1ccc(-c2cc(=O)[nH]c3c(OC)c4ccccc4c(OC)c23)cc1`, the growth is 50.5% (inactive).
Turning to `COc1ccc(C/C(C)=C(\c2ccc(OCCN3CCCCCC3)cc2)c2ccc(OC(=O)C3CCCCC3)cc2)cc1`, the growth is 80.8% (inactive).
To `COc1cccc(-c2nc3sccn3c2-c2ccnc(NCCCNS(=O)(=O)c3ccc(Cl)cc3)c2)c1` belongs 36.3% (inactive); to `CN1Cc2c(cc(CN3CCCCC3)n2C)C(c2ccc(Br)cc2)C1` (stereo not given), 98.1% (inactive).
To `Cc1cc(N/N=C/c2nc(-c3ccc(Cl)cc3)oc2C)c2cc(Br)ccc2n1` belongs 75.8% (inactive); to `COc1ccc(C2CC(=O)Nc3c2c(C)nn3-c2nc3ccccc3[nH]2)cc1` (stereo not given), 99.1% (inactive).
The same measure for `c1ccc2c(Nc3cccc4ccccc34)cccc2c1`: 79.1% (inactive); for `CC[n+]1ccc2c(c1)C(=O)c1nccc3c1c-2nc1ccccc13`: 6.37% (active).
For the molecule `CC/C=C\C[C@H](F)C/C=C1/C(=O)C=C[C@@H]1C/C=C\CCCC(=O)OC`, the growth was -52% (active).
The same measure for `C[C@@H]1CCC2=C(CCC[C@]2(C)C(=O)O)[C@@]1(C)CCc1ccoc1`: 101% (inactive).
The same measure for `COc1cc(-c2c3c(nc4c2c(C)nn4-c2ccccc2)-c2ccccc2C(=O)C3=O)cc(OC)c1OC`: 82.3% (inactive); for `O=C(CCN1CCOCC1)Nc1ccc(Cn2nnc3c2C(=O)c2nnn(Cc4ccc(NC(=O)CCN5CCOCC5)cc4)c2C3=O)cc1`: 96.6% (inactive).
Take `COc1ccc(-c2c3c(nc4n[nH]c(-c5ccc(Cl)cc5)c24)-c2ccccc2C(=O)C3=O)cc1`: the growth is 10.7% (inactive).
As to `CCCC(=O)Oc1ccc(/C(=C(/CC)Cc2ccccc2)c2ccc(OCCN3CCCC3)cc2)cc1`, the growth is 87.3% (inactive).
To `CCOC(=O)C12CCCC1=CC(=O)CC2` (stereo not given) belongs 106% (inactive); to `COc1cc(NCCCCN=C(N)NC(N)=NC(C)C)c2ncccc2c1`, 108% (inactive); to `CCCCN(CCCC)Cc1c(C)[nH]c2cc(OC)ccc2c1=O`, 110% (inactive).
The same measure for `O=C(/C=C/c1ccc(Cl)cc1)/C=C/c1cc2ccccc2[nH]c1=O`: 74% (inactive).
For the molecule `Brc1cccc(-c2nc(-c3ccc4c(c3)OCCO4)co2)c1`, the growth is 85.4% [25 µM] (inactive).
Take `CC[C@H](CO)Nc1nc(NCc2ccccc2)n2ncc(C(C)C)c2n1`: the growth is 4.26% (active).
As for `COc1ccc(/C=c2/c(=O)[nH]c3nc4sc(C)c(C)c4c(=O)n23)cc1`, the growth is 91.5% (inactive).
`CCN(CC)CC#CCOC(=O)[C@]1(C)CCC[C@@]2(C)[C@H]1CC(C=O)=C1C=C(C(C)C)CC[C@@H]12`: the growth was 86.9% (inactive).
